# The panel holds about 83,000 compounds, 20% with a hit somewhere; the sample as a whole holds those more often.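 Testing used 96-well plates and a 48-hour single-concentration exposure. Example: -40 means 40% of the starting cells died.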 A number with no mark means an inactive call. Active and inactive are the calls of the source. The calls were made as follows: active = growth percent below 10; inactive = the rest.
# Tests used:
# Test in all cases: NCI-60 one-dose screen, 48 h (100 = growth as untreated, 0 = no growth, -100 = all killed)
# Conditions in all cases: 10 µM unless noted
# SR leukemia = system: SR leukemia
# RPMI-8226 leukemia = system: RPMI-8226 leukemia
# OVCAR-8 ovarian = system: OVCAR-8 ovarian
# OVCAR-5 ovarian = system: OVCAR-5 ovarian
# OVCAR-4 ovarian = system: OVCAR-4 ovarian
# SK-OV-3 ovarian = system: SK-OV-3 ovarian
# IGROV1 ovarian = system: IGROV1 ovarian
# OVCAR-3 ovarian = system: OVCAR-3 ovarian
# HS 578T breast = system: HS 578T breast
# NCI/ADR-RES ovarian = system: NCI/ADR-RES ovarian
# T-47D breast = system: T-47D breast
# BT-549 breast = system: BT-549 breast
# MDA-MB-435 melanoma = system: MDA-MB-435 melanoma
# SW-620 colon = system: SW-620 colon
# MCF7 breast = system: MCF7 breast
# HCT-116 colon = system: HCT-116 colon
# HCC-2998 colon = system: HCC-2998 colon
# KM12 colon = system: KM12 colon
SMILES,growth (SR leukemia),growth (RPMI-8226 leukemia),growth (OVCAR-8 ovarian) [%],growth (OVCAR-5 ovarian) [%],growth (OVCAR-4 ovarian) [%],growth (SK-OV-3 ovarian),growth (IGROV1 ovarian) [%],growth (OVCAR-3 ovarian),growth (HS 578T breast),growth (NCI/ADR-RES ovarian) [%],growth (T-47D breast) [%],growth (BT-549 breast) [%],growth (MDA-MB-435 melanoma),growth (SW-620 colon) [%],growth (MCF7 breast) [%],growth (HCT-116 colon),growth (HCC-2998 colon) [%],growth (KM12 colon)
COc1ccccc1NC(=O)COc1ccc(/C=C2/Oc3cc4occc4c(OC)c3C2=O)cc1OC,93.5%,66.7%,85.4,111,112,110%,122,105%,112%,90.8,86.4,93,107%,111,99.4,102%,106,97.8%
Nc1nc(-c2cc3c(cc2Cl)NC(=O)/C3=C/c2ccc(Cl)cc2)cs1,13.8%,31.9%,50.8,92,48.6,71.8%,34.9,32.8%,48.1%,74.5,18.1,26.3,1.64% (active),30,16.8,24.2%,73.3,36%
COc1cc(C(=O)NNC(=O)c2ccccc2C(=O)O)cc(OC)c1OC,-10.9% (active),10.8%,39.5,84.5,77.7,52%,50.2,29%,67.8%,37.7,39.5,58.4,60.4%,36.9,30.1,29%,68.5,36.9%
O=C(NNC(=O)c1ccc([N+](=O)[O-])cc1)c1ccc([N+](=O)[O-])cc1,99.1%,95.5%,112,102,93.8,96.1%,112,104%,104%,104,92,89.8,101%,106,90.4,84.6%,104,105%
Cc1nccc2c3ccc(OCc4cn(Cc5ccc(Br)cc5)nn4)cc3n(CCCc3ccccc3)c12,77.8%,72.9%,60.8,106,50.9,81.6%,77.4,82.1%,66.9%,78.8,93.3,88.2,96.7%,97.8,75.2,63.6%,84.7,92.6%
O=C(O)c1ccc(-n2cc(/C=N/Nc3ccc(F)cc3)c(-c3cccc(C(F)(F)F)c3)n2)cc1,87%,47.2%,78.4,78.2,92.4,94.6%,74.8,70.8%,89.2%,65.2,73.2,95.4,57.8%,63.3,46.4,66.3%,55.2,52.8%
CNCCCOc1c(Br)cc(CCNC(=O)/C(Cc2ccc(OC)c(Br)c2)=N/O)cc1Br,-30.7% (active),8.44% (active),73.2,86.7,27.9,63.4%,49.5,65.5%,37.6%,81.3,54.7,56.8,41%,41,19,19.8%,46,42.1%
CC(=O)Cc1cccnc1,104%,93%,97,109,108,114%,100,116%,95.2%,104,96.2,92.4,110%,97.1,101,81.6%,108,105%
COc1ccc(/C=N/C2=NNC(C)(c3ccccc3O)N2C(Cc2c[nH]c3ccccc23)C(=O)O)cc1 (stereo unspecified),6.53% (active),-15.2% (active),17.1,69.4,33.3,46.8%,16.7,30%,51.7%,34.9,12.9,21.6,3.69% (active),17.2,13.1,10.8%,47.7,13.1%
CCn1c(C)nc([N+](=O)[O-])c1Sc1nc(N)nc2nc[nH]c12,16.6%,3.41% (active),24.1,31.7,47.4,5.32% (active),77.5,24.5%,50.4%,25.5,44.8,47.9,25.3%,39.4,14.5,16%,30.6,21.2%
CN1CCN(CC(=O)N(C)c2ccc(N=C(c3ccccc3)c3c(O)[nH]c4ccc(C#N)cc34)cc2)CC1,0.738% (active),57.6%,39.1,80.1,48,-7.83% (active),31,52.2%,-2.32% (active),106,69.4,15.1,23.9%,16.5,12.7,9.41% (active),39.8,9.43% (active)
COc1ccc(-c2nnc(SCC(=O)N3CCN(c4cc5c(cc4F)c(=O)c(C(=O)O)cn5C4CC4)CC3)o2)cc1OC,90.6%,90.1%,96.9,96.2,103,84.2%,97.1,111%,101%,98.1,70.7,69.1,100%,96.2,83.6,55.3%,108,99.4%
OCc1cn(-c2ccc(Cl)cc2)nc1-c1ccc(O)cc1,82.1%,97.3%,106,99.9,91.6,105%,91.3,108%,105%,94.7,85.3,86.1,88.9%,112,90.4,96.9%,103,90.9%
CCOC(=O)c1noc2c1CCc1c-2cn(Cc2ccc(OC)cc2)c1-c1cc(OC)c(OC)c(OC)c1,17.8%,24.7%,32.6,71.2,63.2,65.3%,33.2,3.47% (active),8.37% (active),21.9,40.9,19.6,-28.1% (active),22.9,18,8.2% (active),39.6,21.3%
CC(=O)Oc1ccc(C(OC(C)=O)OC(C)=O)cc1,88.8%,107%,114,108,117,97.6%,109,103%,105%,103,72.1,94.2,104%,112,98.5,92.8%,97.2,98.6%
Cc1ncc(CO)c(C(=O)O)c1O,86.8%,131%,104,105,103,104%,107,94.8%,102%,104,78.4,86.6,106%,108,98.9,78%,95.3,101%
Cc1ccc[n+](CC(=O)c2cccc3ccccc23)c1,112%,101%,114,98.6,103,96.9%,96,98.6%,106%,108,91.9,93.8,102%,106,98.6,99.6%,104,103%

# Reference: PubChem BioAssay (NCI)
